# Reference: paper PMC11006913
# Target: T1, SIX6 (Homo sapiens, UniProt O95475 114-200, T139Q)
# T1 sequence: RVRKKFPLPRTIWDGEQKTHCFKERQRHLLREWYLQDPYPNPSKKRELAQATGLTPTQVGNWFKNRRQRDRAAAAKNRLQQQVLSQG
# Test: PBM; 200 nM protein, PBS
# Conditions: dsDNA, one strand shown
row,Sequence,binding signal
1,GGATCACA,"11.2 upbm affinity estimate (log intensity, higher = more binding, comparable within an allelic series)"

# Target: HOXC9 (Homo sapiens, UniProt P31274 178-260)
# Test: PBM; 200 nM protein, PBS
# Conditions: dsDNA, one strand shown
# Sequence of HOXC9 (Homo sapiens, UniProt P31274 178-260) (P31274 178-260): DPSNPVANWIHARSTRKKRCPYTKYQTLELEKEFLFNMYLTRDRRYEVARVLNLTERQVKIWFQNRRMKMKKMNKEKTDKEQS
row,Sequence,binding signal
1,AGCCCGAG,"9.62 upbm affinity estimate (log intensity, higher = more binding, comparable within an allelic series)"
2,CCGGACGG,"9.65 upbm affinity estimate (log intensity, higher = more binding, comparable within an allelic series)"
3,CCCGACGC,"9.54 upbm affinity estimate (log intensity, higher = more binding, comparable within an allelic series)"
4,CAGGCTTC,"9.43 upbm affinity estimate (log intensity, higher = more binding, comparable within an allelic series)"
5,ATGAATGA,"11 upbm affinity estimate (log intensity, higher = more binding, comparable within an allelic series)"
6,GCCTCCCA,"9.69 upbm affinity estimate (log intensity, higher = more binding, comparable within an allelic series)"
7,AGCCACGG,"9.71 upbm affinity estimate (log intensity, higher = more binding, comparable within an allelic series)"
8,GACCCTCC,"9.69 upbm affinity estimate (log intensity, higher = more binding, comparable within an allelic series)"
9,CCGAGAGG,"9.42 upbm affinity estimate (log intensity, higher = more binding, comparable within an allelic series)"
10,CCCGAGGG,"9.55 upbm affinity estimate (log intensity, higher = more binding, comparable within an allelic series)"

# Target: MSX2 (Homo sapiens, UniProt P35548 130-214, R199I)
# Sequence (P35548 130-214 R199I): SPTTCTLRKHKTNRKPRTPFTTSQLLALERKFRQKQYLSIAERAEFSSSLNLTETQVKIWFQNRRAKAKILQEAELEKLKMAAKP
# Test: PBM; 200 nM protein, PBS
# Conditions: dsDNA, one strand shown
row,Sequence,binding signal
1,GCCCGGAC,"9.48 upbm affinity estimate (log intensity, higher = more binding, comparable within an allelic series)"
2,CCCCCCAG,"9.41 upbm affinity estimate (log intensity, higher = more binding, comparable within an allelic series)"
3,TAATTTGA,"12.2 upbm affinity estimate (log intensity, higher = more binding, comparable within an allelic series)"
4,CGCGCGCG,"9.61 upbm affinity estimate (log intensity, higher = more binding, comparable within an allelic series)"

# Target: ALX1 (Homo sapiens, UniProt Q15699 118-204, L144V)
# Sequence (Q15699 118-204 L144V): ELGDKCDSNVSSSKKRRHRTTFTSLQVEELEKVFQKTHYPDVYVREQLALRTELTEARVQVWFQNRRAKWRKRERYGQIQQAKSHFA
# Test: PBM; 200 nM protein, PBS
# Conditions: dsDNA, one strand shown
row,Sequence,binding signal
1,CCGGACGG,"6.5 upbm affinity estimate (log intensity, higher = more binding, comparable within an allelic series)"
2,CAGCCTCC,"6.61 upbm affinity estimate (log intensity, higher = more binding, comparable within an allelic series)"
3,CCGAGAGG,"6.38 upbm affinity estimate (log intensity, higher = more binding, comparable within an allelic series)"

# Target: ALX3 (Homo sapiens, UniProt O95076 139-225, N203Q)
# Sequence (O95076 139-225 N203Q): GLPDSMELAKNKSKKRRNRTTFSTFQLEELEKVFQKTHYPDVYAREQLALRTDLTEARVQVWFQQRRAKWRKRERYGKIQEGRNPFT
# Test: PBM; 200 nM protein, PBS
# Conditions: dsDNA, one strand shown
row,Sequence,binding signal
1,CCGGACGG,"7.77 upbm affinity estimate (log intensity, higher = more binding, comparable within an allelic series)"
2,CCCCCTTC,"7.42 upbm affinity estimate (log intensity, higher = more binding, comparable within an allelic series)"
3,CAGCCTCC,"7.63 upbm affinity estimate (log intensity, higher = more binding, comparable within an allelic series)"
4,CCGGCAGG,"7.82 upbm affinity estimate (log intensity, higher = more binding, comparable within an allelic series)"
5,AGCCACGG,"7.72 upbm affinity estimate (log intensity, higher = more binding, comparable within an allelic series)"

# Target: T2, PAX4 (Homo sapiens, UniProt O43316 9-242, R200Q)
# T2 sequence: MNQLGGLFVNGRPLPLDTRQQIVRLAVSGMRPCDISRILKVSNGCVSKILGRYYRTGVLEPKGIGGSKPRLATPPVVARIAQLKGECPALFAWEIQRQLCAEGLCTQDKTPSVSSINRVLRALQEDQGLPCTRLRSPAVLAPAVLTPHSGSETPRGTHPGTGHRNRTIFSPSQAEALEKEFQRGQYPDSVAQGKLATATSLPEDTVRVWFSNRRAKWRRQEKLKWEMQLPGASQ
# Test: PBM; 200 nM protein, PBS
# Conditions: dsDNA, one strand shown
row,Sequence,binding signal
1,CCCTGGTC,"9.25 upbm affinity estimate (log intensity, higher = more binding, comparable within an allelic series)"
2,GCACCACC,"9.35 upbm affinity estimate (log intensity, higher = more binding, comparable within an allelic series)"
3,TAATTTGA,"11.9 upbm affinity estimate (log intensity, higher = more binding, comparable within an allelic series)"

# Target: HOXC9 (Homo sapiens, UniProt P31274 178-260, R193K)
# Sequence (P31274 178-260 R193K): as the sequence (P31274 178-260) above, with R16K counted along it
# Test: PBM; 200 nM protein, PBS
# Conditions: dsDNA, one strand shown
row,Sequence,binding signal
1,AGCCCGAG,"9.59 upbm affinity estimate (log intensity, higher = more binding, comparable within an allelic series)"
2,CCGGACGG,"9.6 upbm affinity estimate (log intensity, higher = more binding, comparable within an allelic series)"
3,CCCGACGC,"9.42 upbm affinity estimate (log intensity, higher = more binding, comparable within an allelic series)"
4,CAGGCTTC,"9.37 upbm affinity estimate (log intensity, higher = more binding, comparable within an allelic series)"
5,ATGAATGA,"11.2 upbm affinity estimate (log intensity, higher = more binding, comparable within an allelic series)"
6,GCCTCCCA,"9.59 upbm affinity estimate (log intensity, higher = more binding, comparable within an allelic series)"
7,AGCCACGG,"9.61 upbm affinity estimate (log intensity, higher = more binding, comparable within an allelic series)"
8,GACCCTCC,"9.67 upbm affinity estimate (log intensity, higher = more binding, comparable within an allelic series)"
9,CCGAGAGG,"9.45 upbm affinity estimate (log intensity, higher = more binding, comparable within an allelic series)"
10,CCCGAGGG,"9.54 upbm affinity estimate (log intensity, higher = more binding, comparable within an allelic series)"

# Target: HOXA2 (Homo sapiens, UniProt O43364 129-215, R185K)
# Sequence (O43364 129-215 R185K): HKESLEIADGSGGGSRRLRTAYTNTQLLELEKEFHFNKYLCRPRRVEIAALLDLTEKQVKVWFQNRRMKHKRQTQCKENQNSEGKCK
# Test: PBM; 200 nM protein, PBS
# Conditions: dsDNA, one strand shown
row,Sequence,binding signal
1,CAGGCTTC,"10.5 upbm affinity estimate (log intensity, higher = more binding, comparable within an allelic series)"
2,CCCCCCAG,"9.81 upbm affinity estimate (log intensity, higher = more binding, comparable within an allelic series)"
3,ATGAATGA,"11.9 upbm affinity estimate (log intensity, higher = more binding, comparable within an allelic series)"
4,GCCCCGAC,"10.4 upbm affinity estimate (log intensity, higher = more binding, comparable within an allelic series)"
5,CAGGAAGG,"10.3 upbm affinity estimate (log intensity, higher = more binding, comparable within an allelic series)"

# Target: ALX1 (Homo sapiens, UniProt Q15699 118-204, L144R)
# Sequence (Q15699 118-204 L144R): as the sequence (Q15699 118-204 L144V) above, with V27R counted along it
# Test: PBM; 200 nM protein, PBS
# Conditions: dsDNA, one strand shown
row,Sequence,binding signal
1,CCGGACGG,"6.53 upbm affinity estimate (log intensity, higher = more binding, comparable within an allelic series)"
2,CAGCCTCC,"6.48 upbm affinity estimate (log intensity, higher = more binding, comparable within an allelic series)"
3,CCGAGAGG,"6.33 upbm affinity estimate (log intensity, higher = more binding, comparable within an allelic series)"
